# Experimental data published in publication PMC5540273 (PLoS ONE, 2017).
# What was measured:
# Settings in all cases: concentration: 1 μM, replicates: in singlicate; n = 1
# CLK2 = system: CLK2
# CLK3 = system: CLK3
# CLK4 = system: CLK4
# CSF1R-autoinhibited = system: CSF1R-autoinhibited
# CSF1R = system: CSF1R
# CSK = system: CSK
# CSNK1A1L = system: CSNK1A1L
# CSNK1A1 = system: CSNK1A1
# CSNK1D = system: CSNK1D
# CSNK1E = system: CSNK1E
# CSNK1G1 = system: CSNK1G1
# CSNK1G2 = system: CSNK1G2
# CSNK1G3 = system: CSNK1G3
# CSNK2A1 = system: CSNK2A1
# CSNK2A2 = system: CSNK2A2
# CTK = system: T1, CTK
# T1 construct: gene MATK
# DAPK1 = system: DAPK1
# DAPK2 = system: DAPK2
# DAPK3 = system: DAPK3
# DCAMKL1 = system: T2, DCAMKL1
# T2 construct: gene DCLK1
# 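Further: KINOMEscan kinase panel screen.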
Structure (SMILES),%Inh (CLK2),%Inh (CLK3),%Inh (CLK4),%Inh (CSF1R-autoinhibited),%Inh (CSF1R),%Inh (CSK),%Inh (CSNK1A1L),%Inh (CSNK1A1),%Inh (CSNK1D),%Inh (CSNK1E),%Inh (CSNK1G1),%Inh (CSNK1G2),%Inh (CSNK1G3),%Inh (CSNK2A1),%Inh (CSNK2A2),%Inh (CTK),%Inh (DAPK1),%Inh (DAPK2),%Inh (DAPK3),%Inh (DCAMKL1)
O=c1[nH]cc(-c2ccc(N3CCOCC3)cc2)c2sc(-c3cn[nH]c3)cc12 [GSK2276055],76%,37%,89%,0%,33%,7%,44%,73%,84%,94.4%,43%,43%,63%,64%,79%,0%,37%,19%,23%,12%
Cl.c1ccc(-c2ccc3c(Nc4ccc5[nH]ncc5c4)ccnc3c2)nc1 [GW440137],67%,12%,21%,0%,27%,0%,0%,0%,27%,41%,0%,17%,30%,0%,8%,0%,15%,0%,23%,12%
CN(C)S(=O)(=O)c1cc(-c2ccc3nccc(-c4cccc(S(N)(=O)=O)c4)c3c2)cnc1N [GSK1669921],86%,21%,54%,0%,7%,0%,14%,49%,0%,33%,22%,0%,33%,11%,4%,12%,0%,8%,3%,28%
c1ccc(-c2n[nH]cc2Nc2ccnc3ccccc23)nc1 [GW694077],94.3%,25%,96.5%,29%,7%,0%,20%,40%,55%,63%,100%,1%,12%,54%,68%,0%,23%,60%,66%,23%
Cn1cc(-c2ccc3c(c2)CCN3C(=O)Cc2cccc(F)c2)c2c(N)ncnc21 [GSK2603358],0%,0%,39%,26%,94.7%,14%,5%,0%,20%,77%,28%,0%,38%,0%,0%,0%,0%,0%,12%,14%
COc1ccc(Nc2nccc(NCCNC(=O)c3cc4ccccc4s3)n2)cc1 [GSK1379896],0%,0%,0%,0%,0%,0%,0%,0%,8%,16%,54%,0%,27%,0%,15%,0%,4%,2%,0%,10%
COc1cc(Nc2nccc(N3CCC(NC(=O)c4cc5ccccc5s4)C3)n2)cc(OC)c1OC (centres unmarked) [GSK1379760],0%,0%,13%,23%,18%,0%,0%,41%,10%,0%,9%,13%,8%,27%,0%,0%,54%,20%,1%,13%
O=C(Nc1ccccc1F)NC1CCN(c2ccnc(Nc3ccc(F)cc3)n2)CC1 [GSK1379800],0%,0%,0%,46%,5%,0%,27%,0%,54%,60%,3%,0%,12%,0%,0%,0%,0%,0%,20%,0%
COc1cc(Nc2nccc(-c3c(-c4cccc(NC(=O)c5c(F)cccc5F)c4)nn4ccccc34)n2)cc(OC)c1OC [GSK323521],0%,31%,18%,0%,93%,1%,15%,27%,29%,43%,20%,31%,25%,2%,6%,0%,0%,22%,19%,9%
Cl.c1ccc(-c2ccc3c(Nc4ccc5[nH]ccc5c4)ccnc3c2)nc1 [GW440138],0%,8%,19%,36%,75%,0%,0%,0%,13%,27%,0%,0%,25%,0%,0%,0%,5%,0%,23%,0%
COc1cc(Nc2nccc(N3CCC(NC(=O)Nc4cccc(C(C)=O)c4)C3)n2)cc(OC)c1OC (centres unmarked) [GSK1379753],0%,11%,0%,0%,31%,0%,0%,0%,3%,18%,12%,0%,21%,13%,16%,0%,5%,0%,13%,20%
Cc1ccc(S(=O)(=O)Nc2ccc(Nc3nccc(Nc4cccc5[nH]ncc45)n3)cc2)cc1 [GSK581271],0%,13%,87%,0%,22%,0%,5%,0%,46%,36%,0%,0%,7%,0%,0%,0%,0%,0%,5%,12%
Cl.Cl.NCC(NC(=O)c1cc(-c2ccccc2)c(-c2ccnc3[nH]ccc23)s1)c1ccccc1 (centres unmarked) [GSK1321561],0%,49%,19%,0%,0%,0%,97.1%,95.7%,98%,99.9%,14%,89%,81%,5%,38%,0%,0%,3%,12%,0%
CCc1ccc(-c2ccc3c(c2)-c2c(cnn2C)S(=O)(=O)N3C)cc1,13%,0%,10%,9%,3%,0%,0%,0%,0%,1%,0%,2%,0%,0%,10%,26%,1%,0%,5%,0%
Cc1ccc(F)c(C(=O)Nc2cccc(-c3nn4ccccc4c3-c3ccnc(Nc4cccc(F)c4)n3)c2)c1F [GSK361061],0%,0%,14%,0%,98.8%,39%,21%,41%,35%,54%,10%,12%,27%,20%,10%,27%,0%,10%,14%,0%
COc1ccc(Nc2nccc(N3CCC(NC(=O)Nc4cccc(OC)c4)C3)n2)cc1 (centres unmarked) [GSK1379742],0%,39%,9%,0%,0%,0%,19%,0%,1%,34%,13%,0%,20%,6%,0%,0%,0%,0%,0%,0%
COc1cccc(-c2ccc3c(NC(=O)C4CC4)n[nH]c3n2)c1 [SB-710903],100%,0%,20%,54%,10%,0%,12%,0%,18%,16%,0%,0%,10%,0%,79%,0%,0%,0%,13%,21%

Structure (SMILES),%Inh (CLK2),%Inh (CLK3),%Inh (CLK4),%Inh (CSF1R-autoinhibited),%Inh (CSF1R),%Inh (CSK),%Inh (CSNK1A1L),%Inh (CSNK1A1),%Inh (CSNK1D),%Inh (CSNK1E),%Inh (CSNK1G1),%Inh (CSNK1G2),%Inh (CSNK1G3),%Inh (CSNK2A1),%Inh (CSNK2A2),%Inh (CTK),%Inh (DAPK1),%Inh (DAPK2),%Inh (DAPK3),%Inh (DCAMKL1)
CN1CCN(Cc2cccc(-c3ccc4c(Nc5ccc(Oc6ccccc6)cc5)ccnc4c3)c2)CC1 [GW578342],6%,0%,0%,43%,5%,76%,0%,0%,0%,2%,18%,1%,2%,0%,0%,0%,100%,6%,25%,13%
Cl.Cl.NCC(NCc1ccc(-c2ccnc3[nH]ccc23)s1)c1ccccc1 (centres unmarked) [GSK1321565],43%,45%,88%,19%,50%,0%,16%,10%,26%,64%,0%,0%,33%,39%,37%,0%,67%,32%,71%,21%
COc1cccc(C2=C(Nc3ccc(Cl)c(C(=O)O)c3)C(=O)NC2=O)c1 [SB-390769],6%,0%,17%,13%,0%,0%,5%,0%,8%,13%,11%,0%,0%,0%,7%,95.9%,0%,0%,99.9%,100%
COc1cccc(C(=O)Nc2cccc(Oc3ccc4nc(NC(=O)C5CC5)cn4n3)c2)c1,16%,5%,0%,94.2%,100%,17%,17%,29%,1%,19%,13%,0%,30%,0%,17%,0%,0%,4%,9%,20%
Cc1occc1-c1ncc(OC[C@@H](N)Cc2c[nH]c3ccccc23)cc1-c1ccc2[nH]nc(C)c2c1.O=C(O)C(F)(F)F [GSK682037],63%,25%,9%,0%,1%,0%,97.3%,97%,97.8%,99.9%,76%,95.5%,93.7%,0%,8%,0%,0%,0%,2%,10%
NCCCC(NC(=O)c1cc(Br)c(-c2ccnc3[nH]ccc23)s1)c1ccccc1.O=C(O)C(F)(F)F.O=C(O)C(F)(F)F (centres unmarked) [GSK1287544],61%,33%,45%,0%,2%,0%,59%,90%,82%,84%,57%,97.2%,94.8%,27%,20%,0%,0%,0%,0%,8%
O=C(Nc1cccc(Oc2ccc3nc(NC(=O)C4CC4)cn3n2)c1)c1ccccc1C(F)(F)F,73%,32%,0%,88%,100%,11%,0%,24%,0%,20%,8%,0%,26%,0%,0%,0%,0%,5%,7%,39%
O=C(NC1CCN(c2ccnc(Nc3ccc(F)cc3)n2)C1)c1cc2ccccc2s1 (centres unmarked) [GSK1379716],0%,14%,30%,3%,2%,0%,11%,0%,0%,28%,20%,0%,24%,0%,12%,0%,19%,15%,5%,18%
Cn1cc(-c2ccc3c(c2)CCN3C(=O)Cc2cccc(Cl)c2)c2c(N)ncnc21 [GSK2606590],0%,13%,14%,5%,97.6%,6%,13%,20%,16%,63%,31%,0%,29%,8%,30%,0%,1%,5%,0%,12%
COc1cc(Nc2ncc3c(C)nc(-c4cc5ccccc5[nH]4)n3n2)cc(OC)c1OC [GW869516],75%,36%,43%,0%,0%,13%,0%,30%,0%,15%,21%,0%,29%,96.4%,99.7%,0%,0%,0%,11%,17%
FC(F)(F)c1ccc(/C=C/c2cncnc2Nc2ccc3[nH]c(Cc4ccccc4)nc3c2)cc1 [GW709199],0%,11%,0%,0%,4%,0%,36%,33%,3%,28%,2%,0%,4%,0%,0%,0%,0%,0%,11%,9%
CCCCc1nn2ncccc2c1-c1ccnc(Nc2ccc(N3CCN(C)CC3)cc2)n1 [GW684941],3%,0%,0%,73%,99.9%,7%,46%,93.1%,90.9%,99.4%,0%,0%,0%,0%,7%,13%,0%,0%,17%,17%
O=C(Nc1cccc(-c2nn3ccccc3c2-c2ccnc(Nc3cccc(F)c3)n2)c1)c1c(F)ccc(F)c1Cl [GSK357952],0%,0%,11%,0%,93.3%,20%,7%,2%,0%,40%,0%,0%,25%,41%,12%,15%,0%,0%,0%,3%
CSc1cccc2c(-c3ccncn3)c(-c3ccc(F)cc3)nn12 [GW514786],0%,11%,13%,21%,0%,0%,21%,61%,84%,69%,3%,10%,21%,0%,13%,0%,0%,0%,0%,5%
O=C(Nc1cccc(-c2nn3ncccc3c2-c2ccnc(Nc3ccccc3)n2)c1)c1c(F)cccc1F [GSK198271],0%,25%,8%,17%,99.7%,97.5%,2%,0%,20%,85%,19%,0%,26%,8%,11%,27%,11%,0%,1%,18%
Cl.NC(=O)c1cccc(Nc2nccc(Nc3ccc(Oc4c(Cl)cccc4Cl)c(Cl)c3)n2)c1 [GW659009],0%,0%,34%,0%,10%,0%,0%,13%,0%,0%,0%,2%,7%,3%,45%,34%,24%,8%,44%,0%
O=C(O)C(F)(F)F.O=C(O)C(F)(F)F.O=c1[nH]ccc2nc(N[C@@H]3CCCNC3)nc(Nc3ccc(S(=O)(=O)N4CCOCC4)cc3)c12 [GSK2177277],98.9%,41%,79%,83%,99.9%,51%,99.7%,99.9%,98.7%,99.9%,96.3%,98.8%,99.2%,98.7%,98.9%,69%,98.2%,98.1%,99.3%,98.1%
